# According to PubChem BioAssay (NCATS):
# Several values for one entry are separate records, joined by “and”; a condition that tells them apart may be missing. Equal entries are not always repeated. Records with an inconclusive call do not appear. Values without a mark were called inactive. Activity calls are given as the source filed them. Unless noted, the call rests on the fitted dose curve; in most records, active means well fitted curve in the direction sought with a large enough effect; inconclusive means small, poorly fitted or top-dose-only effect, or another doubt; inactive means no such curve, though single readings can be large; an effect the other way counts as inactive or inconclusive.
# Experiment: P-glycoprotein substrates identified in KB-3-1 adenocarcinoma cell line, qHTS therapeutic library screen (AID 1346986); further: nearly all actives have a fitted effect of over 60% in size;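 further: potency means the concentration at half of the fitted maximal effect; potency is for cytotoxicity meaning loss of cell viability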
# Conditions: KB-3-1 parental cells viability, CellTiter-Glo, 72 h; series mostly up to 44.5 µM; activity change, negative = cytotoxicity: at the top concentration
# In short: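 In 1536-well format, 500 cells/well received pinned compound titrations and were incubated 72 h, 5% CO2. Viability was read by CellTiter-Glo; cytotoxic if AC50 < 10 uM and efficacy >50%.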
SMILES,outcome,Potency
CN1CCN(CCCN2c3ccccc3Sc3ccc(C(F)(F)F)cc32)CC1,inactive,
CCOC(=O)N1CCC(=C2c3ccc(Cl)cc3CCc3cccnc32)CC1,inactive,
COc1ccc([C@@H]2CC(=O)c3c(O)cc(O[C@@H]4O[C@H](CO[C@@H]5O[C@@H](C)[C@H](O)[C@@H](O)[C@@H]5O)[C@@H](O)[C@H](O)[C@@H]4O)cc3O2)cc1O,inactive,
CCN(CC)CCCC(C)Nc1ccnc2cc(Cl)ccc12 (stereo not drawn),inactive,
NS(=O)(=O)c1cc2c(cc1Cl)NC=NS2(=O)=O,inactive,
CC(C=CC1=C(C)CCCC1(C)C)=CC=CC(C)=CC(=O)O,inactive,
CCOc1cc(N2CCC(O)CC2)ccc1Nc1ncc2c(n1)N(C)c1ccccc1C(=O)N2C,,8.2 µM (active)
CO[C@@H]1[C@H](N(C)C(=O)c2ccccc2)C[C@H]2O[C@]1(C)n1c3ccccc3c3c4c(c5c6ccccc6n2c5c31)C(=O)NC4,,1.3 µM (active)

# Experiment: P-glycoprotein substrates identified in KB-8-5-11 adenocarcinoma cell line, qHTS therapeutic library screen (AID 1346987); further: nearly all actives have a fitted effect of over 65% in size; further: potency means the concentration at half of the fitted maximal effect; on activity change, negative = cytotoxicity: on the % scale 0 is the no-effect control and ±100 the full control effect
# Conditions: KB-8-5-11 (P-gp overexpressing) viability, CellTiter-Glo, 72 h; series mostly up to 44.5 µM; activity change, negative = cytotoxicity: at the top concentration
# In short: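 Compounds are pinned in dose-response onto KB-8-5-11 cells (500 cells/well, colchicine-free medium) and left 72 h at 37 degree C. CellTiter-Glo luminescence then yields AC50 values.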
SMILES,Potency,outcome,"activity change, negative = cytotoxicity"
O=C1CCC(N2C(=O)c3ccccc3C2=O)C(=O)N1 (stereo not drawn),inactive,,
CCOC(=O)C1=C[C@]2(CC)CCCN3CCc4c(n1c1ccccc41)[C@@H]32,26.4 µM (active),,
Cn1cnc([N+](=O)[O-])c1Sc1ncnc2nc[nH]c12,4.61 µM (active) and 2 µM (active) and 833 nM (active),,
CN1CCN(CCCN2c3ccccc3Sc3ccc(C(F)(F)F)cc32)CC1,,inactive,
COc1ccc([C@@H]2CC(=O)c3c(O)cc(O[C@@H]4O[C@H](CO[C@@H]5O[C@@H](C)[C@H](O)[C@@H](O)[C@@H]5O)[C@@H](O)[C@H](O)[C@@H]4O)cc3O2)cc1O,inactive,,
Nc1ccc(S(=O)(=O)Nc2ccnn2-c2ccccc2)cc1,inactive,,
CCCCNc1cc(C(=O)O)cc(S(N)(=O)=O)c1Oc1ccccc1,inactive,,
O=c1[nH]cnc2[nH]ncc12,,,0.11%
CC(C)(C)NCC(O)c1ccc(O)c(CO)c1 (stereo not drawn),,inactive,
O=c1n(CCCN2CCN(c3cccc(Cl)c3)CC2)nc2ccccn12,,,-15.1%
O=C(O)COCCN1CCN(C(c2ccccc2)c2ccc(Cl)cc2)CC1 (stereo not drawn),inactive,,
CCN(CC)CCCC(C)Nc1ccnc2cc(Cl)ccc12 (stereo not drawn),inactive,,
CC(C)NCC(O)COc1ccc(COCCOC(C)C)cc1 (stereo not drawn),inactive,,
CCCC(CCC)C(=O)O,inactive,,
Cc1cnc(NC(=O)C2=C(O)c3ccccc3S(=O)(=O)N2C)s1,inactive,,
O=NN(CCCl)C(=O)NCCCl,inactive,,

SMILES,Potency,outcome,"activity change, negative = cytotoxicity"
Cc1[nH]c(=O)c(C#N)cc1-c1ccncc1,inactive,,
NCCc1ccc(O)c(O)c1,inactive,,
CC(C[N+](C)(C)C)OC(N)=O (stereo not drawn),inactive,,
Cc1ccc(N(CC2=NCCN2)c2cccc(O)c2)cc1,inactive,,
CC(=O)Oc1ccccc1C(=O)O,inactive,,
c1ccc([C@H]2CN3CCSC3=N2)cc1,inactive,,
NS(=O)(=O)c1cc2c(cc1Cl)NC=NS2(=O)=O,inactive,,
CC(C=CC1=C(C)CCCC1(C)C)=CC=CC(C)=CC(=O)O,inactive,,
NCCCC(N)(C(=O)O)C(F)F (stereo not drawn),inactive,,
CCOc1cc(N2CCC(O)CC2)ccc1Nc1ncc2c(n1)N(C)c1ccccc1C(=O)N2C,18.4 µM (active),,
CO[C@@H]1[C@H](N(C)C(=O)c2ccccc2)C[C@H]2O[C@]1(C)n1c3ccccc3c3c4c(c5c6ccccc6n2c5c31)C(=O)NC4,1.48 µM (active) and 1.3 µM (active),,
NNCCc1ccccc1,inactive,,
CNC(=O)c1ccccc1Sc1ccc2c(/C=C/c3ccccn3)n[nH]c2c1,18.4 µM (active) and 7.31 µM (active),,
O=C1CCc2cc(OCCCCc3nnnn3C3CCCCC3)ccc2N1,,inactive,
COc1cc(Oc2ccnc3cc(OC)c(OC)cc23)ccc1NC(=O)NC(C)c1nccs1 (stereo not drawn),,,4.97%

# Experiment: Natriuretic polypeptide receptor (hNpr1) antagonism - Pilot counterscreen GloSensor control cell line (AID 1347045; calls by dose curve; further: on the % scale 0 is the no-effect control and ±100 the full control effect)
# Conditions: HEK293 cGMP GloSensor cells, SNP-stimulated luminescence, 20 min; series mostly up to 38.3 µM; activity change, negative = inhibition: at the top concentration
# In short: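 Control counterscreen: luciferase cGMP-biosensor HEK293 cells (no Npr1) received compound for 30 min at room temperature after GloSensor substrate loading. Luminescence was measured before and 20 min after soluble guanylyl cyclase activation by 50 uM nitroprusside.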
SMILES,"activity change, negative = inhibition",outcome
O=C1CCC(N2C(=O)c3ccccc3C2=O)C(=O)N1 (stereo not drawn),-0.433%,
CCOC(=O)C1=C[C@]2(CC)CCCN3CCc4c(n1c1ccccc41)[C@@H]32,2.92%,
Cn1cnc([N+](=O)[O-])c1Sc1ncnc2nc[nH]c12,-1.76%,
CCOC(=O)N1CCC(=C2c3ccc(Cl)cc3CCc3cccnc32)CC1,-0.67%,
Oc1ccc(C2CNCCc3c2cc(O)c(O)c3Cl)cc1 (stereo not drawn),-1.17%,
Nc1ccc(S(=O)(=O)Nc2ccnn2-c2ccccc2)cc1,2.85%,
CCCCNc1cc(C(=O)O)cc(S(N)(=O)=O)c1Oc1ccccc1,-1.45%,
O=c1[nH]cnc2[nH]ncc12,0.0173%,
CC(C)(C)NCC(O)c1ccc(O)c(CO)c1 (stereo not drawn),,inactive
O=c1n(CCCN2CCN(c3cccc(Cl)c3)CC2)nc2ccccn12,1.15%,
O=C(O)COCCN1CCN(C(c2ccccc2)c2ccc(Cl)cc2)CC1 (stereo not drawn),-0.987%,
CCn1cc(C(=O)O)c(=O)c2cc(F)c(N3CCNC(C)C3)c(F)c21 (stereo not drawn),-0.118%,
CC(C)NCC(O)COc1ccc(COCCOC(C)C)cc1 (stereo not drawn),7.53%,
CCCC(CCC)C(=O)O,-0.218%,
Nc1nc2c(ncn2COCCO)c(=O)[nH]1,13.5%,
O=NN(CCCl)C(=O)NCCCl,-6.72%,
NCCc1ccc(O)c(O)c1,-1.13%,
CC(C[N+](C)(C)C)OC(N)=O (stereo not drawn),2.72%,
CC(=O)Oc1ccccc1C(=O)O,-3.21%,
c1ccc([C@H]2CN3CCSC3=N2)cc1,4.2%,
NC[C@H](O)c1ccc(O)c(O)c1,0.13%,
NCCCC(N)(C(=O)O)C(F)F (stereo not drawn),-1.58%,
N[C@@H]1CONC1=O,-0.854%,
O=C1CCc2cc(OCCCCc3nnnn3C3CCCCC3)ccc2N1,6.46%,
